From PubChem BioAssay (NCATS) come the findings set out here.

Results filed as inconclusive are left out. Where a call stands in place of a potency, no number is given. Unmarked numbers belong to inactive results. The source made the active and inactive calls. The call rests on the fitted dose curve; in most records, active means well fitted curve in the direction sought with a large enough effect; inconclusive means small, poorly fitted or top-dose-only effect, or another doubt; inactive means no such curve, though single readings can be large; an effect the other way counts as inactive or inconclusive.

One test concerns Zika virus NS2B-NS3 protease. Description: Primary screen GU AMC qHTS for Zika virus inhibitors (AID 1347154). Further: nearly all actives have a fitted effect of over 70% in size. Conditions: Zika NS2B-NS3 unlinked protease, AMC fluorogenic substrate; series mostly up to 54.1 µM. A digest of the protocol: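 Unlinked Zika NS2B hydrophilic domain/NS3 protease domain noncovalent complex (25 nM final) in 10 mM Tris-HCl pH 8.0, 0.01% Tween 20, with AMC peptide substrate. Fluorescence (ex 340, em 450 nm) change over 15 min, room temperature; percent inhibition fitted to 4-parameter Hill equation.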
(In qHTS, concentration-response curves come from the screen itself.)
As to `O=S(=O)(O)c1cc(I)c(O)c2ncccc12`, the Potency entry is “inactive”.
On to `CC(=O)Oc1ccc(C2(c3ccc(OC(C)=O)cc3)C(=O)Nc3ccccc32)cc1`, for which the Potency result is “inactive”.
Turning to `NC(=O)NNc1ccccc1`, the Potency entry is “inactive”.
For the compound `OCC(CO)N[C@H]1C[C@](O)(CO)[C@@H](O)[C@H](O)[C@H]1O`, the Potency result was “inactive”.
As to `C[C@H](N)[C@H](O)c1cccc(O)c1`, the Potency result is “inactive”.
Still for that read-out and setting: as for `Oc1cn2c(n1)Nc1ccc(Cl)c(Cl)c1C2`, the entry is “inactive”; as for `O=C1O[C@H](CO)[C@@H](O)[C@H](O)[C@H]1O`, “inactive”; as for `O=C1O[C@H]([C@@H](O)CO)C(O)=C1O`, “inactive”.
For `NCCNCCNCCN`, the Potency result is “inactive”.
For `CCC(=O)Nc1ccc(O)cc1`, the Potency result is “inactive”.
For the compound `O=c1cc(CO)occ1O`, the Potency entry was “inactive”.
In the case of `CCCc1c(OCCCCc2nn[nH]n2)ccc(C(C)=O)c1O`, the Potency entry was “inactive”.
Take `CC1=C(C/C=C(\C)CCC[C@H](C)CCC[C@H](C)CCCC(C)C)C(=O)c2ccccc2C1=O`: the Potency result was “inactive”.

Another test has as its system Zika virus NS2B-NS3 protease (unlinked complex). Description: Primary screen GU Rhodamine qHTS for Zika virus inhibitors: Unlinked NS2B-NS3 protease assay (AID 1347159). Further: nearly all actives have a fitted effect of over 60% in size. Further: potency means the concentration at half of the fitted maximal effect. Conditions: Recombinant ZIKV NS2B-NS3 protease, Rhodamine110 substrate fluorescence; series mostly up to 107 µM. A digest of the protocol:
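Noncovalent NS2B hydrophilic domain–NS3 protease domain complex (25 nM) preincubated 15 min at room temperature with compounds (up to 114 microM) in 10 mM Tris-HCl pH 8.0, 0.01% Tween 20; 1.5 microM Rhodamine110 substrate added, fluorescence change over 15 min fitted to Hill equation.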
Take `c1ccc(CN(CC2=NCCN2)c2ccccc2)cc1`: the Potency result is “inactive”.
On the same count and under the same terms, as for `COc1ccc2c(c1)C(=O)N(CCc1ccc(S(=O)(=O)NC(=O)NC3CCCCC3)cc1)C(=O)C2(C)C`, the entry is “inactive”.
For the compound `Cc1cc(N)c2ccccc2[n+]1CCCCCCCCCC[n+]1c(C)cc(N)c2ccccc21`, the Potency entry is “inactive”.
With `Cc1cccc(Nc2cc(Cl)nc(SCC(=O)O)n2)c1C`, the Potency entry is “inactive”.
As for `C[C@@H]1CN(c2c(F)c(F)c3c(=O)c(C(=O)O)cn(C4CC4)c3c2F)C[C@H](C)N1`, the activity change, negative = inhibition was -12.9% [at 19.1 µM].
Turning to `CN1CCOC(c2ccccc2)c2ccccc2C1` (configuration not stated), the Potency entry was “inactive”.
For the compound `O=C1Nc2ccc(Cl)cc2[C@@](C#CC2CC2)(C(F)(F)F)O1`, the Potency is 44.7 µM (active).
For the compound `C[C@]12CC[C@@H]3c4ccc(O)cc4CC[C@H]3[C@@H]1CC[C@@H]2OC(=O)CCC1CCCC1`, the Potency is 20 µM (active).
For the compound `CCN(CC)CCCC(C)Nc1c2ccc(Cl)cc2nc2ccc(OC)cc12` (configuration not stated), the Potency result is “inactive”.
Same read-out and setting: the same measure for `COc1ccc2[nH]c(S(=O)Cc3ncc(C)c(OC)c3C)nc2n1` (configuration not stated): “inactive”.

The subject of another test is Zika virus NS2B-NS3 protease (linked construct). The test is described as follows: Primary screen NINDS Rhodamine qHTS for Zika virus inhibitors (AID 1347160). Further: nearly all actives have a fitted effect of over 55% in size. The following applies: purified NS2B-NS3 protease, Rhodamine110 substrate fluorescence; series mostly up to 57.1 µM. A digest of the protocol: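 Purified linked NS2B-NS3 protease (NS2B hydrophilic domain joined to NS3 protease by flexible linker), 25 nM in 10 mM Tris-HCl pH 8.0, 0.01% Tween 20. Compounds titrated, 15 min preincubation at room temperature; 1.5 microM Rhodamine110 substrate, FITC fluorescence change over 15 min.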
Consider `c1ccc(CN(CC2=NCCN2)c2ccccc2)cc1`, for which the Potency result is “inactive”.
Consider `CC(C)c1c(C(=O)Nc2ccccc2)c(-c2ccccc2)c(-c2ccc(F)cc2)n1CC[C@@H](O)C[C@@H](O)CC(=O)O`, for which the Potency entry is “inactive”.
For the compound `Cc1cc(N)c2ccccc2[n+]1CCCCCCCCCC[n+]1c(C)cc(N)c2ccccc21`, the Potency result was “inactive”.
For the compound `CCOC(=O)[C@H](CCc1ccccc1)N[C@@H](C)C(=O)N1C(=O)N(C)C[C@H]1C(=O)O`, the Potency result is “inactive”.
`C[C@@H]1CN(c2c(F)c(F)c3c(=O)c(C(=O)O)cn(C4CC4)c3c2F)C[C@H](C)N1`: the outcome is “inactive [at 10.7 µM]”.
Consider `CN1CCOC(c2ccccc2)c2ccccc2C1` (configuration not stated), for which the Potency result was “inactive”.
Same read-out and setting: as for `O=C1Nc2ccc(Cl)cc2[C@@](C#CC2CC2)(C(F)(F)F)O1`, the entry is “inactive”; as for `CCN(CC)CCCC(C)Nc1c2ccc(Cl)cc2nc2ccc(OC)cc12` (configuration not stated), “inactive”.
As to `COc1ccc2[nH]c(S(=O)Cc3ncc(C)c(OC)c3C)nc2n1` (configuration not stated), the Potency result was “inactive”.
